In the library only some 20% were active in any assay of this set; here they are far more common.
Pf growth 96h: inhibits malaria parasite growth, 96 h. P. falciparum luciferase reporter growth, 96 h. Potency, µM (top dose mostly 28.7 µM), without a hit: at the highest dose activity change, negative = inhibition, hits mostly inhibitors. hit rate 6.9% among 320,000; also: potency is read from the fitted curve at half-maximal effect; % is scaled to controls: 0 for no effect and ±100 for the full control effect
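Two parasite generations (96 h, 37 C, 5% CO2) of compound exposure in infected erythrocytes (0.05% parasitemia, 2% hematocrit). Luciferase-reporter P. falciparum; decreased luminescence indicates inhibited growth, aimed at apicoplast-acting delayed death.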
Shiga toxin inh: Shiga toxin inhibition; Vero cells, Shiga toxin protein synthesis inhibition reporter; inhibition, % at 38.7 µM; hit rate 9.2% among 290,000; in the data active = inhibition mostly above about 28%, no sharp cut-off; inactive = mostly below about 43%; also: 0% is about no effect
HCMV antiviral: blocks human cytomegalovirus replication | hit rate 4.5% among 410,000 | HFF cells, HCMV-luciferase reporter, 72 h; stronger effect = lower value | activity change, negative = inhibition, % at 57.5 µM | AID 1259415; in the data active = activity change below about -60%; inconclusive = no clear call, values can overlap the other calls; inactive = above about -39%; also: % is scaled to controls: 0 for no effect and ±100 for the full control effect
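Two-dose cell screen: HFF monolayers treated with compounds and infected with luciferase-expressing HCMV at 1 PFU/cell, 72 h at 37C, then lysed for luciferase measurement.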
CHX counter: counter-screen hit for Shiga toxin inhibitors, cycloheximide; cell reporter, cycloheximide protein synthesis inhibition counterscreen; max response, %; hit rate 12% among 300,000; in the data active = max response mostly above about 13%, no sharp cut-off; inactive = mostly below about 14%; also: read at 38.3 µM for the half of the compounds with a filed dose; 0% is about no effect
Pf growth 48h: P. falciparum growth inhibition at 48 hours (one generation) | P. falciparum luciferase growth in erythrocytes, 48 h | Potency, µM (highest dose often 28.7 µM), without a hit: top-dose activity change, negative = inhibition, actives largely listed as inhibitors | hit rate 5.9% among 310,000 | AID 504832; also: potency is read from the fitted curve at half-maximal effect; % is scaled to controls: 0 for no effect and ±100 for the full control effect
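Read-out is firefly luciferase luminescence from an integrated reporter in P. falciparum, so falling signal marks reduced parasite growth. Infected erythrocytes were at 2% hematocrit and 0.1% parasitemia (final) in Albumax-supplemented RPMI 1640.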
* hit, by the source's call. Unless noted, calls follow the shape of the dose curve; as a rule, active = well fitted inhibition curve with a large enough effect; inconclusive = small, poorly fitted or top-dose-only effect, or another doubt; inactive = no such curve, though single readings can be large or run the other way.

CC(C)(C)S(=O)(=O)N1Cc2cc(CO)ccc2[C@H]1CCO was read as HCMV antiviral 10.
`CC(=O)N1CCCc2cc(S(=O)(=O)N(Cc3ccccc3)C(C)C)ccc21` gave HCMV antiviral -27.
`CC(C)NCC(=O)Nc1c2c(nc3ccccc13)CCC2` gave Pf growth 96h -6%, Shiga toxin inh -6, HCMV antiviral 24, CHX counter -1 and Pf growth 48h -12%.
For CC1(C)CC(=O)C([N+](=O)[O-])=C(NCCCO)C1 the results were Pf growth 96h 12µM*, Shiga toxin inh 11, HCMV antiviral -38, CHX counter -1 and Pf growth 48h 12%.
`CCOc1ccc(CNS(=O)(=O)c2ccc3c(c2)CC(C)N3C(C)=O)cc1OC` (configuration not stated) gave HCMV antiviral -25.
COc1ccccc1N1CCN(c2ccc(=O)n(CC(=O)O)n2)CC1 was read as HCMV antiviral -8.
For Cc1nn2c(COc3ccc(NC(=O)c4ccccc4)cc3)nnc2c2ccccc12 the results were Pf growth 96h 6.6µM*, Shiga toxin inh -16, HCMV antiviral 96, CHX counter 3 and Pf growth 48h inconclusive.
COc1cc(/C=N/Nc2ccccn2)cc(OC)c1O was read as Pf growth 96h -15%, Shiga toxin inh 63*, HCMV antiviral 21, CHX counter 25* and Pf growth 48h 26%.
Cc1ccc(Nc2nc3nonc3[nH]c2=O)cc1Cl was read as Pf growth 96h 0%, Shiga toxin inh 84, HCMV antiviral -20, CHX counter 6 and Pf growth 48h inconclusive.
CCC(C(=O)NCc1ccco1)N(C(=O)CNS(=O)(=O)c1ccc(C)cc1)c1ccccc1OC (configuration not stated) was read as Pf growth 96h 21%, Shiga toxin inh -20, HCMV antiviral 6, CHX counter -2 and Pf growth 48h 4.1µM*.
O=C(N/N=C\c1ccncc1)c1ccccc1O was read as Pf growth 96h 23%, Shiga toxin inh 20, HCMV antiviral -29, CHX counter 22 and Pf growth 48h 101%.
`CN1OC(C)(CC(=O)Nc2ccccc2)N=C1c1ccccc1` (configuration not stated) gave HCMV antiviral -27.
`COc1ccc(Nc2nc(N)nc(CSc3nccc(C)n3)n2)cc1` gave Pf growth 96h 5.2µM*, Shiga toxin inh 76*, CHX counter 16* and Pf growth 48h 16%.
For CCOc1ccc(CCNC(=O)COC(=O)c2cccc(S(=O)(=O)N3CCCC3)c2)cc1OCC the results were Pf growth 96h -12%, HCMV antiviral 6 and Pf growth 48h -15%.
Screening O=C(NCCCn1ccnc1)c1cc2ccccc2oc1=O returned Pf growth 96h 38%, Shiga toxin inh -3, HCMV antiviral -15, CHX counter 13* and Pf growth 48h 14%.
O=C(O)c1ccc(CN2C(=O)c3ccc(Oc4ccc([N+](=O)[O-])cc4)cc3C2=O)cc1 was read as Pf growth 96h inconclusive, Shiga toxin inh 21, HCMV antiviral 25, CHX counter -2 and Pf growth 48h 6%.
`O=C(O)c1ccc(N2Cc3ccccc3C2)cc1O` gave Pf growth 96h 70%, Shiga toxin inh 56* and CHX counter 29*.
For CCCCc1c(-c2ccccc2OC)ncn1CCc1cccc(OC)c1 the results were HCMV antiviral -25.
Screening S=C1Cc2ccccc2C(c2ccc(Cl)cc2)N1 (configuration not stated) returned Pf growth 96h -11%, Shiga toxin inh -6, HCMV antiviral 19 and CHX counter -2.
For COC(=O)C(Nc1cc(OC)ccc1OC)(c1cccc(OC)c1)C(Nc1cc(OC)ccc1OC)c1ccc(Br)cc1 (configuration not stated) the results were HCMV antiviral -20.
`Cc1ccccc1C(=O)Nc1ccc(N2CCOCC2)nc1` gave Pf growth 96h 128%, Shiga toxin inh 58*, HCMV antiviral 7, CHX counter 30* and Pf growth 48h 68%.
`CCNC(=S)N1CCN(c2ccc([N+](=O)[O-])cc2)CC1` gave Pf growth 96h 6.6µM*, Shiga toxin inh -14, HCMV antiviral 8, CHX counter -1 and Pf growth 48h 12µM*.
Screening Cc1ccc(NC(=O)c2ccc3nsnc3c2)c(Cl)c1 returned Pf growth 96h inconclusive, Shiga toxin inh 105*, HCMV antiviral inconclusive, CHX counter 58* and Pf growth 48h 134%.
Cn1nc(-c2ccccc2)cc1NC(=O)C1CCCCC1 was read as Pf growth 96h 70%, Shiga toxin inh 59, HCMV antiviral 70, CHX counter 41* and Pf growth 48h 69%.
For O=S(=O)(Nc1cccc(-c2ccc(N3CCCCC3)nn2)c1)c1ccc(F)cc1F the results were HCMV antiviral 56.
For O=C(COc1ccc(S(=O)(=O)NC2CCCCC2)cc1Cl)Nc1ccc2c(c1)OCO2 the results were Pf growth 96h 10µM*, Shiga toxin inh 7, HCMV antiviral -16 and CHX counter -2.
`COc1ccc(Nc2nnc(SCC(=O)N3CC(=O)Nc4ccccc43)s2)cc1` gave Pf growth 96h 2.3µM*, Shiga toxin inh 2, HCMV antiviral 59, CHX counter -1 and Pf growth 48h inconclusive.
Screening O=C(CCl)NCc1c(Cl)cccc1-n1cccc1 returned Pf growth 96h 12µM*, Shiga toxin inh 10, HCMV antiviral -98*, CHX counter -2 and Pf growth 48h 10µM*.
For Fc1ccc(COc2ccc(-c3nnco3)cc2)c(Cl)c1 the results were Pf growth 96h 38%, Shiga toxin inh 84*, HCMV antiviral -1, CHX counter 30* and Pf growth 48h 70%.
O=C(CCC1CCCN(C(=O)c2ccc3cc[nH]c3c2)C1)NCc1ccc(F)c(F)c1 (configuration not stated) was read as Pf growth 96h inconclusive, Shiga toxin inh 30*, HCMV antiviral 43, CHX counter 29* and Pf growth 48h inconclusive.
Screening O=C1NC(=O)c2c1c(-c1ccccc1)cc1[nH]c3ccc(O)cc3c21 returned Shiga toxin inh 5 and CHX counter 16.
For COc1ccc(NC(=O)CN(C)C(=O)CN2C(=O)NC3(CCCC3)C2=O)cc1 the results were Pf growth 96h 23%, HCMV antiviral -17 and Pf growth 48h inconclusive.
Screening COc1ccc(CCNC(=O)CCc2c(C)nc3c4cccnc4nn3c2C)cc1OC returned HCMV antiviral 11.
`Cc1cccc(NC(=O)CCSc2ccccn2)c1` gave Pf growth 96h 116%, Shiga toxin inh 74*, HCMV antiviral -34, CHX counter 75* and Pf growth 48h 72%.
